In PubChem BioAssay AID1159580 (chemical genetic matrix, 2015):
Hit rate of the full screen: of about 5,500 compounds, about 2,000 (36%) were called active. About 18% were inconclusive and are not listed. Rule as the data show it: active = normalized growth mostly below about 0.91 (no sharp cut-off); inconclusive = no clear call, values can overlap the other calls; inactive = mostly above about 0.92. This is one part of the list.

Assay: chemical genetic growth profiling, strain panel (AID 1159580);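 also: tested at 20 µM; growth read once vehicle control cultures reached saturation at 30 °C; 1 = growth at the plate median or of vehicle wells; lower values mean less growth of the strain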
Details: growth OD

Measured: normalized growth

CC(=O)O[C@@H]1CC2C(C)(C)[C@H](O)CC[C@]2(C)C2CC[C@@]3(C)[C@H](c4ccoc4)OC(=O)C4OC43[C@@]21C (some centres not stated)
inactive: S. cerevisiae deletion strains, locus YJR066W, strain TOR1, stronger effect = lower value 1 | S. cerevisiae deletion strains, locus YJR075W, strain HOC1, stronger effect = lower value 1 | S. cerevisiae deletion strains, locus YKL009W, strain mrt4, stronger effect = lower value 0.963 | S. cerevisiae deletion strains, locus YKL068W, stronger effect = lower value 0.991 | S. cerevisiae deletion strains, locus YKL085W, strain MDH1 (second series), stronger effect = lower value 0.99 | S. cerevisiae deletion strains, locus YKL085W, strain MDH1, stronger effect = lower value 0.99 | S. cerevisiae deletion strains, locus YKL160W, strain elf1, stronger effect = lower value 0.989 | S. cerevisiae deletion strains, locus YKR001C, strain vps1, stronger effect = lower value 0.969 | S. cerevisiae deletion strains, locus YKR026C, strain gcn3, stronger effect = lower value 0.992 | S. cerevisiae deletion strains, locus YKR091W, strain srl3, stronger effect = lower value 1.01 | S. cerevisiae deletion strains, locus YLL001W, strain dnm1, stronger effect = lower value 1.03 | S. cerevisiae deletion strains, locus YLL026W, stronger effect = lower value 1.01 | S. cerevisiae deletion strains, locus YLL041C, strain sdh2, stronger effect = lower value 1.01 | S. cerevisiae deletion strains, locus YLR027C, strain aat2, stronger effect = lower value 1.01 | S. cerevisiae deletion strains, locus YLR039C, strain RIC1, stronger effect = lower value 1.01 | S. cerevisiae deletion strains, locus YLR058C, strain SHM2, stronger effect = lower value 1 | S. cerevisiae deletion strains, locus YLR102C, strain apc9, stronger effect = lower value 0.989 | S. cerevisiae deletion strains, locus YLR113W, strain HOG1, stronger effect = lower value 1.08 | S. cerevisiae deletion strains, locus YLR221C, strain rsa3, stronger effect = lower value 1.02 | S. cerevisiae deletion strains, locus YLR258W, strain gsy2, stronger effect = lower value 1.02 | S. cerevisiae deletion strains, locus YLR262C, strain YPT6 (second series), stronger effect = lower value 1 | S. cerevisiae deletion strains, locus YLR262C, strain YPT6, stronger effect = lower value 1.05 | S. cerevisiae deletion strains, locus YLR268W, strain sec22, stronger effect = lower value 0.984 | S. cerevisiae deletion strains, locus YLR320W, strain mms22, stronger effect = lower value 1.03 | S. cerevisiae deletion strains, locus YLR342W, strain FKS1 (second series), stronger effect = lower value 1.06 | S. cerevisiae deletion strains, locus YLR342W, strain FKS1, stronger effect = lower value 1.01 | S. cerevisiae deletion strains, locus YLR357W, strain rsc2, stronger effect = lower value 1.03 | S. cerevisiae deletion strains, locus YLR370C, strain arc18, stronger effect = lower value 1.01 | S. cerevisiae deletion strains, locus YLR371W, strain rom2, stronger effect = lower value 0.975 | S. cerevisiae deletion strains, locus YLR384C, strain iki3, stronger effect = lower value 1.02 | S. cerevisiae deletion strains, locus YLR418C, strain cdc73, stronger effect = lower value 0.984 | S. cerevisiae deletion strains, locus YML016C, strain PPZ1, stronger effect = lower value 0.982 | S. cerevisiae deletion strains, locus YML032C, strain rad52, stronger effect = lower value 0.975 | S. cerevisiae deletion strains, locus YML120C, strain ndi1, stronger effect = lower value 1.03 | S. cerevisiae deletion strains, locus YML124C, strain tub3, stronger effect = lower value 0.988 | S. cerevisiae deletion strains, locus YMR058W, strain fet3, stronger effect = lower value 1.03 | S. cerevisiae deletion strains, locus YMR078C, strain ctf18, stronger effect = lower value 0.972 | S. cerevisiae deletion strains, locus YMR125W, strain sto1, stronger effect = lower value 1 | S. cerevisiae deletion strains, locus YMR129W, stronger effect = lower value 1 | S. cerevisiae deletion strains, locus YMR205C, strain PFK2, stronger effect = lower value 1.04 | S. cerevisiae deletion strains, locus YMR223W, strain ubp8, stronger effect = lower value 0.995 | S. cerevisiae deletion strains, locus YMR231W, strain pep5, stronger effect = lower value 1.01 | S. cerevisiae deletion strains, locus YMR307W, strain GAS1, stronger effect = lower value 0.977 | S. cerevisiae deletion strains, locus YNL067W, strain RPL9B, stronger effect = lower value 1.02 | S. cerevisiae deletion strains, locus YNL071W, strain lat1, stronger effect = lower value 0.994 | S. cerevisiae deletion strains, locus YNL128W, strain TEP1, stronger effect = lower value 0.975 | S. cerevisiae deletion strains, locus YNL153C, strain GIM3, stronger effect = lower value 1.01 | S. cerevisiae deletion strains, locus YNL183C, strain NPR1, stronger effect = lower value 1.01 | S. cerevisiae deletion strains, locus YNL209W, strain ssb2, stronger effect = lower value 1.01 | S. cerevisiae deletion strains, locus YNL233W, strain BNI4, stronger effect = lower value 1.04 | S. cerevisiae deletion strains, locus YNL248C, strain rpa49, stronger effect = lower value 0.979 | S. cerevisiae deletion strains, locus YNL250W, strain rad50, stronger effect = lower value 1 | S. cerevisiae deletion strains, locus YNL271C, strain bni1, stronger effect = lower value 0.991 | S. cerevisiae deletion strains, locus YNL298W, strain CLA4, stronger effect = lower value 0.992 | S. cerevisiae deletion strains, locus YNL307C, strain MCK1, stronger effect = lower value 0.995 | S. cerevisiae deletion strains, locus YNL322C, strain KRE1 (second series), stronger effect = lower value 1.01 | S. cerevisiae deletion strains, locus YNL322C, strain KRE1, stronger effect = lower value 1.01 | S. cerevisiae deletion strains, locus YNR049C, strain mso1, stronger effect = lower value 1.01 | S. cerevisiae deletion strains, locus YNR052C, strain pop2, stronger effect = lower value 0.997 | S. cerevisiae deletion strains, locus YOL012C, strain htz1 1.17 | S. cerevisiae deletion strains, locus YOL147C, strain pex11, stronger effect = lower value 0.992 | S. cerevisiae deletion strains, locus YOR001W, strain rrp6, stronger effect = lower value 0.994 | S. cerevisiae deletion strains, locus YOR061W, strain CKA2, stronger effect = lower value 0.94 | S. cerevisiae deletion strains, locus YOR069W, strain VPS5, stronger effect = lower value 1 | S. cerevisiae deletion strains, locus YOR070C, strain gyp1, stronger effect = lower value 1.01 | S. cerevisiae deletion strains, locus YOR080W, strain dia2, stronger effect = lower value 1.01 | S. cerevisiae deletion strains, locus YOR083W, strain WHI5, stronger effect = lower value 0.979 | S. cerevisiae deletion strains, locus YOR106W, strain vam3, stronger effect = lower value 1 | S. cerevisiae deletion strains, locus YOR136W, strain idh2, stronger effect = lower value 0.998 | S. cerevisiae deletion strains, locus YOR144C, strain elg1, stronger effect = lower value 0.984 | S. cerevisiae deletion strains, locus YOR184W, strain ser1, stronger effect = lower value 0.975 | S. cerevisiae deletion strains, locus YOR231W, strain MKK1, stronger effect = lower value 1.09 | S. cerevisiae deletion strains, locus YOR265W, strain rbl2, stronger effect = lower value 1.01 | S. cerevisiae deletion strains, locus YOR270C, strain vph1, stronger effect = lower value 0.912 | S. cerevisiae deletion strains, locus YOR290C, strain snf2, stronger effect = lower value 0.985 | S. cerevisiae deletion strains, locus YOR316C, strain cot1, stronger effect = lower value 0.977 | S. cerevisiae deletion strains, locus YPL051W, strain arl3, stronger effect = lower value 1 | S. cerevisiae deletion strains, locus YPL078C, strain atp4, stronger effect = lower value 0.973 | S. cerevisiae deletion strains, locus YPL106C, strain sse1, stronger effect = lower value 1.03 | S. cerevisiae deletion strains, locus YPL240C, strain hsp82, stronger effect = lower value 1 | S. cerevisiae deletion strains, locus YPL256C, strain CLN2, stronger effect = lower value 1.08 | S. cerevisiae deletion strains, locus YPR119W, strain clb2, stronger effect = lower value 0.992 | S. cerevisiae deletion strains, locus YPR141C, strain kar3, stronger effect = lower value 0.962 | S. cerevisiae deletion strains, locus YPR163C, strain tif3, stronger effect = lower value 0.984 | S. cerevisiae deletion strains, locus YPR167C, strain met16, stronger effect = lower value 0.998 | S. cerevisiae deletion strains, strain wtn01, stronger effect = lower value 0.959 | S. cerevisiae strains, strain wild type, stronger effect = lower value 1
